Measurements: PubChem BioAssay (NCI)
Compounds without any hit were thinned out: in the full panel of roughly 79,000, 15% have a hit. No stated cut-off is given here; in the data, active means growth inhibition above about 70%; inactive means the rest.

How the values were obtained:
[1] = NCI Yeast Anticancer Drug Screen. Data for the rad50 strain (AID 155);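 further: 0% = growth of vehicle-only cultures of the same strain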; conditions: S. cerevisiae rad50 strain growth inhibition; at 50.0 µM; hits give high values
Summary of the method: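 Growth of the mutant yeast was measured after compound exposure and referenced to vehicle-treated cultures.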

[2] = NCI Yeast Anticancer Drug Screen. Data for the mec2-1 strain (AID 157); conditions: S. cerevisiae mec2-1 strain, at 50.0 µM, hits give high values
Summary of the method: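 Each compound was tested on mec2-1 yeast, a strain altered in DNA damage repair or cell cycle control. Growth inhibition is reported relative to vehicle.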

[3] = NCI Yeast Anticancer Drug Screen. Data for the sgs1 mgt1 strain (AID 161);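 further: 0% = growth of cultures given vehicle only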; conditions: S. cerevisiae sgs1 mgt1 strain, at 50.0 µM, hits give high values
Summary of the method: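 Mutant yeast exposed to compound; growth scored against vehicle-only wells.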

[4] = NCI Yeast Anticancer Drug Screen. Data for the cln2 rad14 strain (AID 165);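 further: 0% = growth equal to vehicle treated cultures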; conditions: S. cerevisiae cln2 rad14 strain, at 50.0 µM, hits give high values
Summary of the method: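 Test compounds were added to cln2 rad14 yeast cultures; inhibition of growth was then determined by comparison with vehicle treatment.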

[5] = NCI Yeast Anticancer Drug Screen. Data for the bub3 strain (AID 167); conditions: S. cerevisiae bub3 mutant strain, at 50.0 µM, hits give high values
Summary of the method: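 Whole-cell yeast assay. The mutant strain was incubated with compounds, and growth inhibition was determined by comparison with vehicle-treated cells.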

[6] = NCI Yeast Anticancer Drug Screen. Data for the mlh1 rad18 strain (AID 175); conditions: S. cerevisiae mlh1 rad18 strain growth inhibition; at 50.0 µM; hits give high values
Summary of the method: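 Inhibition values reflect reduced growth of mutant yeast versus vehicle-treated controls following compound exposure; the mutations affect DNA damage repair.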

Measured: growth inhibition

C1=C(C2=CCCCC2)CCCC1
inactive: [1] -1.35% | [2] 6% | [3] -4.35% | [4] -42.9% | [5] 4.8% | [6] 4.15%

CC(CC(=O)Nc1ccccc1)C(=O)O (stereo unspecified)
inactive: [1] 7.85% | [2] -7.1% | [3] -10.8% | [4] -26.4% | [5] 5.55% | [6] 2.55%

O=C(O)CCc1coc2ccc(O)cc12
inactive: [1] -0.45% | [2] 10.1% | [3] 8.4% | [4] -20.6% | [5] -6.1% | [6] 14.2%

CCCCCCC(C)CC1=C(O)c2ccccc2C(=O)C1=O (stereo unspecified)
inactive: [1] -18.5% | [2] 7.55% | [3] -1.9% | [4] -38.4% | [5] 13.6% | [6] 5.25%

N#Cc1c[nH]n2ccnc12
inactive: [1] -16.7% | [2] -20.4% | [3] -23.4% | [4] -21.7% | [5] -4.1% | [6] -17.1%

CCOC(=O)C(C=Nc1ccc(S(N)(=O)=O)cc1)C(=O)OCC
inactive: [1] -8.15% | [2] 4.85% | [3] 12.1% | [4] -22.4% | [5] -1.1% | [6] -24.9%

Cc1ccc(S(=O)(=O)n2ccnc2)cc1
inactive: [1] -46% | [2] -21.9% | [3] -1.25% | [4] 15.9% | [5] 11.7% | [6] -25.9%

CCCCCn1cnc2cc(N3CCOCC3)c([N+](=O)[O-])cc2c1=O
inactive: [1] 4.9% | [2] 34.9% | [3] 5.75% | [4] 8.2% | [5] 18.2% | [6] 14.3%

COc1ccc(Cl)cc1NC(=O)c1ccccc1C(=O)O
inactive: [1] 1.2% | [2] 20.9% | [3] -3.2% | [4] -4.3% | [5] 12.4% | [6] -26.1%

N/N=C(\c1nc2ccc([N+](=O)[O-])cc2[nH]c1=O)C(O)c1ccc(Cl)c(Cl)c1 (stereo unspecified)
inactive: [1] 5.7% | [2] -6.65% | [3] -11.1% | [4] -12.7% | [5] 22.3% | [6] -6.6%

O=C1c2ccccc2-c2ccc(N=Cc3cccs3)cc21
inactive: [1] 30.9% | [2] -5.65% | [3] -3.35% | [4] 9.4% | [5] 33.5% | [6] 11.7%

O=C(NCCCl)c1ccc(F)cc1
inactive: [1] -21.2% | [2] -4.65% | [3] -12.4% | [4] 0.35% | [5] -6.95% | [6] -44.7%

Cc1cccc(Cl)c1NC(=O)N(C)c1ccccc1
inactive: [1] 8.95% | [2] -11.9% | [3] 14.2% | [4] 23.4% | [5] 23.9% | [6] 11.7%

O=C1C=CC(n2cc(F)c(=O)[nH]c2=O)O1 (stereo unspecified)
inactive: [1] 27.1% | [2] 44.2% | [3] 44.9% | [4] 12.9% | [5] 9.3% | [6] -43.9%

Cc1ccc(C(=O)c2cc3c([nH]c4ccccc43)c(C)c2C(=O)O)cc1
inactive: [1] 15.8% | [2] -9.55% | [3] -5.1% | [4] 28.6% | [5] 21.5% | [6] 21.1%

BrC1(Br)C2CC/C=C/CCCCC21 (stereo unspecified)
inactive: [1] -10.1% | [2] 13.9% | [3] 20.9% | [4] -1.85% | [5] -3.05% | [6] -27.1%

COc1ccc(C(CC(=O)c2ccccc2)C(=O)c2ccc3c(c2)OCO3)cc1 (stereo unspecified)
inactive: [1] -40% | [2] -50.5% | [3] -38.8% | [4] -12.7% | [5] -0.3% | [6] -31.6%

N#CCCN(C1=NN(C(=O)CC(=O)Nc2ccc(Cl)cc2)C(c2ccccc2)C1)c1ccc(Cl)cc1 (stereo unspecified)
inactive: [1] 14.3% | [2] -13.7% | [3] -17.6% | [4] 10.7% | [5] -5.55% | [6] -8.35%

[N-]=[N+]=NC1CC(n2ccc(=O)[nH]c2=O)OC1CO (stereo unspecified)
inactive: [1] -16.6% | [2] -21.9% | [3] 3.3% | [4] -13.6% | [5] -12.8% | [6] -6.85%

[N-]=[N+]=Nc1ccc(S(=O)(=O)Oc2cc(OS(=O)(=O)c3ccc(N=[N+]=[N-])cc3)cc(OS(=O)(=O)c3ccc(N=[N+]=[N-])cc3)c2)cc1
inactive: [1] 4% | [2] 16.1% | [3] 10.6% | [4] 8% | [5] -5.9% | [6] 14.1%

Cc1nc2cc(Cl)ccc2s1
inactive: [1] 30.5% | [2] 2.8% | [3] 22.1% | [4] 18.4% | [5] 30.3% | [6] 26.2%
